Most compounds without a hit are left out; they make up all but 6.9% or so of the library.
Giardia kill: Small Molecules that selectively kill Giardia lamblia: qHTS; activity change, % at 7.66 µM, hits read low; Giardia lamblia trophozoite viability; 340,000 compounds, 0.15% hits; in the data active = activity change below about -80%; inconclusive = between about -30% and that limit;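 also: parasites exposed to compound for two days anaerobically before the ATP read; % is scaled to controls: 0 for no effect and ±100 for the full control effect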
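Giardia trophozoites, 100 cells per well, were exposed to compounds for 48 hrs at 37 deg C under anaerobic conditions; viability was then read as ATP content by bioluminescence after 15-30 min at room temperature.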
Vif-A3G inh: qHTS for Inhibitors of Vif-A3G Interactions: qHTS. Potency, µM (titrated, usually from 46.1 µM), inactives show at the top dose activity, negative = active, most hits filed as inhibitors. HeLa A3G-eYFP + Vif (tagged APOBEC3G with the HIV-1 protein that degrades it), YFP fluorescence, overnight. DNA dC->dU-editing enzyme APOBEC-3G (Homo sapiens), Q9HC16. AID 602310, 2012. 410,000 compounds, 0.076% hits; also: potency is read from the fitted curve at half-maximal effect; % is scaled to controls: 0 for no effect and ±100 for the full control effect; nearly all actives have a fitted effect of over 60% in size
Target sequence (Q9HC16 whole entry, looked up): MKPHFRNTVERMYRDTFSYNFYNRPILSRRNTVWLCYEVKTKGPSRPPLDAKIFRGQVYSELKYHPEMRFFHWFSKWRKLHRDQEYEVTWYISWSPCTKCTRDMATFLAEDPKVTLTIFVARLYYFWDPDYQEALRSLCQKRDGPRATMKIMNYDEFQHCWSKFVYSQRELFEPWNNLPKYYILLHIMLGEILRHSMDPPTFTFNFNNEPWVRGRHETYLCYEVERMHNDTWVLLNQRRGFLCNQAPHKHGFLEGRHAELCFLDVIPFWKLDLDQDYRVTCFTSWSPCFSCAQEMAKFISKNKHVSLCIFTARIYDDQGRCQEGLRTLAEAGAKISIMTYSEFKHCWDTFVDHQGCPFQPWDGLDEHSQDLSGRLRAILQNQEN
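HeLa cells stably expressing Vif and C-terminally eYFP-tagged A3G, seeded overnight at 37 deg C, then exposed to compound by pintool overnight at 37 deg C. Rise in yellow fluorescence (Ex 488/Em 500-530, Acumen) marks blocked Vif-driven A3G degradation.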
IL-1B inflam inh: qHTS for Inhibitors of Inflammasome Signaling: IL-1-beta AlphaLISA Primary Screen | THP-1 LPS/ATP IL-1B secretion, AlphaLISA, 16 h; active compounds read low | activity change, % at 57.5 µM | 360,000 compounds, 4.7% hits | AID 743279, 2014; in the data active = activity change below about -50%; inconclusive = mostly about -30% to -49%; also: % is scaled to controls: 0 for no effect and ±100 for the full control effect
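Secreted IL-1B measured by AlphaLISA bead assay after 16 h compound exposure of THP-1 cells; compounds (final up to 57.5 uM) added 1 h before LPS (250 ng/mL) and ATP (1.25 mM) stimulation; lower signal means less secretion.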
Vif-APOBEC3F blk: qHTS for Inhibitors of Vif-A3F Interactions: qHTS | HeLa A3F-eYFP + Vif (tagged APOBEC3F with the HIV-1 protein that degrades it), YFP fluorescence increase | Potency, µM (doses to about 46.1 µM), for inactives: at the highest dose activity, negative = active | 390,000 compounds, 0.2% hits | AID 602313, 2012; also: potency is read from the fitted curve at half-maximal effect; % of control where 0% means no effect; nearly all actives have a fitted effect of over 65% in size
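Fluorescence increase (Ex 488/Em 500-530) after overnight compound treatment at 37 deg C flags inhibition of Vif-driven A3F-eYFP loss in stable HeLa A3F-eYFP/Vif cells seeded overnight beforehand.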
SW480 rerep: A quantitative high throughput screen for small molecules that induce DNA re-replication in SW480 colon adenocarcinoma cells; SW480 DNA re-replication, Hoechst DNA content imaging, 48 h; Potency, µM (highest dose often 46.1 µM), for inactives: at the top dose re-replication activation, hits mostly activators; 340,000 compounds, 1.8% hits; AID 624297, 2012; also: potency is read from the fitted curve at half-maximal effect; % of control where 0% means no effect; nearly all actives have a fitted effect of over 55% in size
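First, 250 cells per well were seeded. Next, compound or vehicle (23 nL) was pinned in, plates sat 48 hr at 37 C. Finally Hoechst was added for 40 min before fluorescence scanning.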
MCF10A rereplic: A quantitative high throughput screen for small molecules that induce DNA re-replication in MCF 10a normal breast cells; AID 624296, 2012; Potency, µM (top dose mostly 46.1 µM), without a hit: at the top dose activity, positive = re-replication, hits mostly activators; 350,000 compounds, 2.9% hits; MCF 10A DNA re-replication, Hoechst nuclear intensity, 48 h; also: potency is read from the fitted curve at half-maximal effect; % of control where 0% means no effect; nearly all actives have a fitted effect of over 50% in size
Numbers without * were called inactive; ? = inconclusive; . = no result given; [ ] = another dose, or the depositor's remark. Unless noted, calls follow the shape of the dose curve; as a rule, active = well fitted curve in the direction sought with a large enough effect; inconclusive = small, poorly fitted or top-dose-only effect, or another doubt; inactive = no such curve, though single readings can be large; an effect the other way counts as inactive or inconclusive.

SMILES	Giardia kill	Vif-A3G inh	IL-1B inflam inh	Vif-APOBEC3F blk	SW480 rerep	MCF10A rereplic
COC(=O)/C(=C\Nc1ccc(Cl)cc1Cl)NC(=O)c1ccc(Cl)cc1Cl	-19.5	?	?	-2.9%	18.8%	11.6µM*
Cc1ccc(C)c(NC(=O)CSc2nncn2C)c1	-7.2	2.6%	36.6	-6.4%	-2.6%	-3.9%
COc1ccc(C2C=C(c3ccc(Cl)cc3)Nc3nc(-c4ccc(Cl)cc4)nn32)cc1 (centres undefined)	.	-27.6%	.	?	.	.
COc1ccc(NC(=S)NC(NC(=O)c2cccc3ccccc23)C(Cl)(Cl)Cl)c([N+](=O)[O-])c1 (centres undefined)	9.5	-0.2%	-55.7*	1.0%	?	3.2%
CSc1cccc(NC(=S)N2CCC(N(C)C(C)C)CC2)c1	15.4	2.0%	-12.8	-1.7%	-7.0%	11.3%
CN1CCN(CCNC(=O)c2ccc3nc(-c4ccc(F)cc4)c(-c4ccc(F)cc4)nc3c2)CC1	-13.7	2.3%	-52.7*	-2.7%	?	?
Cc1ccc2c(c1)c1c(n2CC(O)Cn2nc(C)c(Br)c2C)CCCC1 (centres undefined)	5.6	-7.9%	-21.4	?	9.0%	23.1µM*
COc1ccc(NC(=O)CN2C(=O)CSc3ccc(S(=O)(=O)N(C)C)cc32)cc1Cl	.	1.2%	.	-2.9%	.	.
O=C1CCSC2(C(=O)N(Cc3ccc(F)cc3)c3ccccc32)N1c1ccc(F)c(F)c1 (centres undefined)	.	3.3%	.	-2.3%	.	.
COc1cc(NC(=O)N2CCC3(CC2)Nc2ccccc2-n2cccc23)cc(OC)c1OC	.	-9.0%	.	-7.1%	.	.
O=Cc1ccc2ccc3cccnc3c2n1	-12.1	-5.4%	?	?	20.6µM*	?
O=C(CN1C(=O)c2cccnc2Sc2ccccc21)Nc1cc(F)ccc1F	.	0.5%	.	-1.8%	.	.
CC(C)(C)N(NC(=O)Nc1ccc(Cl)c(Cl)c1)C(=O)c1ccccc1	0.3	5.0%	-50.9*	-2.4%	-3.3%[9.22 µM]	?
C=CCN=c1scc(-c2ccc3c(c2)NC(=O)CO3)n1/N=C(\C)c1ccccn1	-12.1	-1.1%	-63.6*	-27.3%	-6.5%	?
COc1cccc(-c2noc(CCCC(=O)NC3CCCC3)n2)c1	4.5	0.6%	0.0	-5.6%	20.6µM*	-1.4%
COc1nc(Oc2ccc(=O)n(-c3ccccc3)n2)nc(N(C)C)n1	.	-1.8%	.	-1.0%	.	.
S=C(NCc1ccncc1)Nc1ccc(Cl)c(Cl)c1	-4.8	-11.8%	-60.7*	-10.8%	17.4%	?
Nc1nc2ccc(S(=O)(=O)N3CCCCC3)cc2s1	-15.4	0.5%	-106.0*	2.9%	1.9%	-1.1%
CCCCC(CC)CNC(=O)CN(C)S(=O)(=O)c1ccc2c(c1)c(=O)n(C)c(=O)n2C (centres undefined)	.	0.9%	.	-4.6%	.	.
CCCCn1c(=NC(=O)c2ccc3c(c2)OCO3)c(C#N)cc2c(=O)n3cccc(C)c3nc21	10.0	-2.9%	0.0	10.0%	?	?
CC(C)CN1CCC(=O)N([C@H](CSc2ccc(Br)cc2)Cc2ccccc2)CC1	17.8	0.5%	-53.3*	4.2%	10.0%	3.4%
COc1ccc(-n2nc([N+](=O)[O-])c(=NCCc3ccc(C)cc3)n2O)cc1	-92.9*	-5.8%	-26.8	-49.7%	0.7%	7.2%
CC(C)(C)OC(=O)N1CCC(c2c(C(=O)N3CCN(c4ncccn4)CC3)cnn2-c2ccc(F)cc2)CC1	.	5.0%	.	0.5%	.	.
O=CNCc1nc2ccccc2n1CCc1ccccc1	-10.8	-1.1%	12.8	?	2.91µM*	?
O=C(CCCn1c2ccccc2c(=O)c2ccccc21)Nc1cccc(Cl)c1	.	-11.7%	.	2.2%	.	.
CC(C)=CC(=O)Oc1ccc(C(=O)N(C)c2ccccc2I)cc1	36.2	2.3%	.	.	.	.
CCN(CC)CCOC(=O)c1ccc(NC(=O)c2ccc(Cl)c(S(=O)(=O)N3CCCCCC3)c2)cc1	-22.5	-5.9%	-68.8*	-8.9%	23.4%	?
Cc1cccc(/C=C2/Sc3ccc(C(=O)NCCN4CCCC4)cc3NC2=O)c1	9.6	?	?	-5.8%	?	?
Cc1ccc2c(NCc3ccco3)nc(NC(C)C)nc2c1	.	.	-111.4*	.	.	.

Assay outcomes deposited in PubChem BioAssay by National Center for Advancing Translational Sciences (NCATS).
